The text below walks through data of article PMC4081100, “A DNA-binding-site landscape and regulatory network analysis for NAC transcription factors in Arabidopsis thaliana”.

Common to all, as to assay: universal protein binding microarray (PBM); transcription factors of Arabidopsis thaliana; high values mean tight binding
In experiment [1] the target is T1, GST-ANAC092(1-176) (Arabidopsis thaliana, UniProt Q9FKA0 1-176).
T1 sequence: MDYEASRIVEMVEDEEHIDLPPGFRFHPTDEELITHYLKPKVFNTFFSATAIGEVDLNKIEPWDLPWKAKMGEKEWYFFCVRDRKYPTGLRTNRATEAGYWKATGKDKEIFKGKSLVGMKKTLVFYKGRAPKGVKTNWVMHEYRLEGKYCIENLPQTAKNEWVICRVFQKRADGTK
The following applies: protein: recombinant; tags: GST; chain copies: 2; dsDNA, one strand shown. The gist of the method:
(§1)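 Protein amounts were determined by A280 or anti-GST western blot after glutathione–Sepharose 4B purification of GST-tagged proteins induced in cells, with zinc acetate included for zinc-finger proteins. Duplicate runs at 200 to 500 nM final were done on custom all-10-mer Agilent 4 × 180K arrays made double-stranded by primer extension. The normalised enrichment score (E-score) over gapped and ungapped 8-mers is the measure of binding.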

In experiment [2] the target is GST-NTL6(1-168) (Arabidopsis thaliana, UniProt Q9SCK6 1-168). The following applies: protein: recombinant; tags: GST; chain copies: 2; dsDNA, one strand shown. The gist of the method: as §1
GST-NTL6(1-168), sequence (Q9SCK6 1-168): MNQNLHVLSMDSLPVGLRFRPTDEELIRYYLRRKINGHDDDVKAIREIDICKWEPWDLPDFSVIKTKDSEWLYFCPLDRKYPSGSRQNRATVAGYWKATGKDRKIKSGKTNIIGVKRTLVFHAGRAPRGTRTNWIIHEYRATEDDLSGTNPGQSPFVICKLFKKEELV
Experiment [3] concerns the target T2, GST-ANAC055(1-171) (Arabidopsis thaliana, UniProt Q9LDY8 1-171).
T2 sequence: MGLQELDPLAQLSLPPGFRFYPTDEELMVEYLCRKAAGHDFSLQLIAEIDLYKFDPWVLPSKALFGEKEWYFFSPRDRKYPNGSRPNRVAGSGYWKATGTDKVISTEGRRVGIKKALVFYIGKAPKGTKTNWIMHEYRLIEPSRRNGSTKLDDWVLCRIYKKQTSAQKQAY
The settings on record: protein: recombinant; tags: GST; chain copies: 2; dsDNA, one strand shown. The gist of the method: as §1

The target in experiment [4] is T3, GST-NAP(1-166) (Arabidopsis thaliana, UniProt O49255 1-166).
T3 sequence: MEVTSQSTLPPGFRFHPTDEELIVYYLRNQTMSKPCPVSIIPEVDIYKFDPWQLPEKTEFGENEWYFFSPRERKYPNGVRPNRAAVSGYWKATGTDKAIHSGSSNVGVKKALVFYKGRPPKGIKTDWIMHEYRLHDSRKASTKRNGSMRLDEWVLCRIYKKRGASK
The following applies: protein: recombinant; tags: GST; chain copies: 2; dsDNA, one strand shown. In outline: as §1

In experiment [5] the target is T4, GST-NST2(1-184) (Arabidopsis thaliana, UniProt Q9M274 1-184).
T4 sequence: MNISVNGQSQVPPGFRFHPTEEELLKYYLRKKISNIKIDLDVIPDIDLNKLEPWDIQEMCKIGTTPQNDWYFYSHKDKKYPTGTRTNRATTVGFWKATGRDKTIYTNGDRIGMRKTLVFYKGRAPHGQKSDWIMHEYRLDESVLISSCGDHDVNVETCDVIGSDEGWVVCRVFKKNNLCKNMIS
The settings on record: protein: recombinant; tags: GST; chain copies: 2; dsDNA, one strand shown. In outline:
as §1

The target of experiment [6] is T5, GST-NTL8 NAC domain (Arabidopsis thaliana, UniProt Q9XIN7 14-156).
T5 sequence: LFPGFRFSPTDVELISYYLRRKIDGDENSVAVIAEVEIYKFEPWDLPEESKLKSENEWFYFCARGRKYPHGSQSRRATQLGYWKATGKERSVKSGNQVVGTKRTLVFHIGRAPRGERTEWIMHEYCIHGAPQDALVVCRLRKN
The settings on record: protein: recombinant; tags: GST; chain copies: 2; dsDNA, one strand shown. The gist of the method: as §1

The target of experiment [7] is T6, GST-SND1(1-203) (Arabidopsis thaliana, UniProt Q9LPI7 1-203).
T6 sequence: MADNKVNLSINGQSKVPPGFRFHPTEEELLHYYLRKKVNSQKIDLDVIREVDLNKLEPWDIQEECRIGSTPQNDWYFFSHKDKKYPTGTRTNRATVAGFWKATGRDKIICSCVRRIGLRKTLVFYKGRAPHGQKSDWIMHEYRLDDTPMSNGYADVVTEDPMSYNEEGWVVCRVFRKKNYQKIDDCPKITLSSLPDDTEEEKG
The settings on record: protein: recombinant; tags: GST; chain copies: 2; dsDNA, one strand shown. The gist of the method: as §1

In experiment [8] the target is T7, GST-VND3 NAC domain (Arabidopsis thaliana, UniProt Q9FH59 12-162).
T7 sequence: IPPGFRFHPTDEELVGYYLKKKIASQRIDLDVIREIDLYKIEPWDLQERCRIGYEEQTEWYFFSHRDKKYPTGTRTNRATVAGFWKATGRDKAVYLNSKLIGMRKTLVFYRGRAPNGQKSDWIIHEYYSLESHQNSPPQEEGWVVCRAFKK
The following applies: protein: recombinant; tags: GST; chain copies: 2; dsDNA, one strand shown. In outline: as §1

Experiment [9] has as its target T8, GST-ANAC019 NAC domain (Arabidopsis thaliana, UniProt Q9C932 14-162).
T8 sequence: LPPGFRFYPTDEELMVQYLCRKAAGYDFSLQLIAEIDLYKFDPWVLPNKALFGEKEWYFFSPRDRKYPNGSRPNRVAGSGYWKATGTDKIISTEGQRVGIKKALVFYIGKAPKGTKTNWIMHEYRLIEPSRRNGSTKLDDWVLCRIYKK
The settings on record: protein: recombinant; tags: GST; chain copies: 2; dsDNA, one strand shown. The gist of the method: as §1

The target in experiment [10] is GST-WRKY1(266-371) (Arabidopsis thaliana, UniProt Q9SI37 266-371). The following applies: protein: recombinant; tags: GST; dsDNA, one strand shown. The gist of the method:
as §1

Experiment [11] concerns the target T9, GST-ATAF1 NAC domain (Arabidopsis thaliana, UniProt Q39013 7-158).
T9 sequence: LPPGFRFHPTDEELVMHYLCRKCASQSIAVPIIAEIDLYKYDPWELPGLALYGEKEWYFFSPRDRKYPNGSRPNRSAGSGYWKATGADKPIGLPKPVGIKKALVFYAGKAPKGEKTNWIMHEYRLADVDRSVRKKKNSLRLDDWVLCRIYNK
The settings on record: protein: recombinant; tags: GST; chain copies: 2; dsDNA, one strand shown. The gist of the method:
as §1

Experiment [12] has as its target T10, GST-ANAC092(1-285) full length (Arabidopsis thaliana, UniProt Q9FKA0 1-285).
T10 sequence: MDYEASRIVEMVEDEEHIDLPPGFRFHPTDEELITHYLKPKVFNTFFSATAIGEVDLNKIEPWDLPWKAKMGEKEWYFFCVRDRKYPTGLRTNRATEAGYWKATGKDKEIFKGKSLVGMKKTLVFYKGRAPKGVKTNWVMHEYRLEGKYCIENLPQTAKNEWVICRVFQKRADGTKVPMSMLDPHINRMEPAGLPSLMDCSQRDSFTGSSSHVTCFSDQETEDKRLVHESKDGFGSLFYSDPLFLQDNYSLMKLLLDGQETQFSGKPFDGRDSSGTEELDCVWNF
The following applies: protein: recombinant; tags: GST; chain copies: 2; dsDNA, one strand shown. In outline:
as §1

Experiment [13] concerns the target T11, GST-VND7 NAC domain (Arabidopsis thaliana, UniProt Q9C8W9 9-158).
T11 sequence: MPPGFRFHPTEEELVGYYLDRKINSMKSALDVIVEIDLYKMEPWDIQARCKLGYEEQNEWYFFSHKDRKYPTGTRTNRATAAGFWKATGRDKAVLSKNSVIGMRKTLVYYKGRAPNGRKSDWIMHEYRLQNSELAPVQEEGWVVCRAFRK
The settings on record: protein: recombinant; tags: GST; chain copies: 2; dsDNA, one strand shown. The gist of the method: as §1

GST-WRKY1(266-371), sequence (Q9SI37 266-371): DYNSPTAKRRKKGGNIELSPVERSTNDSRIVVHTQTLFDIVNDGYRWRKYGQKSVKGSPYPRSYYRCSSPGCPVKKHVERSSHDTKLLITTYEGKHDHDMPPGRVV

Take ACAGGGAA: the binding signal is 0.128 E-score in experiment [1]; 0.239 E-score in [2]; 0.0748 E-score in experiment [3]; 0.0751 E-score in experiment [4]; 0.0924 E-score in experiment [5]; 0.409 E-score in [6]. In addition, the binding signal in [7] is 0.108 E-score; in [8], 0.115 E-score.

For CCGTCAAA, the binding signal in [9] was found to be 0.164 E-score; in experiment [7], 0.148 E-score; in experiment [8] it was 0.0953 E-score; in experiment [10], 0.409 E-score.

Take GTAGTCAA: the binding signal worked out at 0.0675 E-score in experiment [2]; 0.168 E-score in experiment [3]; 0.191 E-score in [11]; 0.0663 E-score in experiment [4]; 0.112 E-score in experiment [5]; 0.0829 E-score in experiment [7]. For the same sequence, the figures for the binding signal in [8] and in [10] were 0.134 E-score and 0.478 E-score, respectively.

On to ACCGTCAA, for which the binding signal was 0.156 E-score in [9]; 0.117 E-score in [12]; 0.092 E-score in experiment [4]; 0.148 E-score in experiment [7]; 0.126 E-score in experiment [8]; 0.41 E-score in experiment [10].

Consider TCACGCCA, for which the binding signal in [1] was found to be 0.436 E-score; in [9], 0.223 E-score; in experiment [3] it was 0.156 E-score; in experiment [11], 0.178 E-score; in [12] it was 0.454 E-score; in experiment [4], 0.0509 E-score. Also, the binding signal turned out to be 0.263 E-score in [5], 0.358 E-score in [7] and 0.0902 E-score in experiment [8].

For AAGGTAAG, the binding signal in experiment [1] turned out to be 0.0968 E-score; in experiment [2], 0.306 E-score; in experiment [9], 0.175 E-score; in experiment [11], 0.11 E-score; in experiment [12], 0.225 E-score; in experiment [5], 0.144 E-score. The binding signal in experiment [6] came to 0.402 E-score; in [7] it was 0.2 E-score; in experiment [8], 0.113 E-score.

With ATAAGGAA, the binding signal in experiment [1] worked out at 0.118 E-score; in [2] it was 0.423 E-score; in experiment [3] it was 0.0899 E-score; in experiment [11], 0.129 E-score; in [12] it was 0.217 E-score; in experiment [5], 0.136 E-score. Further, the binding signal in experiment [6] came out at 0.332 E-score; in experiment [7], 0.201 E-score; in experiment [8], 0.152 E-score.

Regarding GTCAAAAA, the binding signal in experiment [1] was found to be 0.114 E-score; in experiment [9] it was 0.0995 E-score; in experiment [11], 0.154 E-score; in experiment [12], 0.0617 E-score; in experiment [5], 0.121 E-score; in experiment [6] it was 0.0654 E-score. Also, the binding signal in experiment [7] is 0.216 E-score; in experiment [13], 0.0546 E-score; in experiment [10] it was 0.442 E-score.

Regarding GTCAAGTA, the binding signal amounted to 0.0988 E-score in [3]; 0.136 E-score in [11]; 0.186 E-score in [12]; 0.0698 E-score in experiment [7]; 0.137 E-score in experiment [8]; 0.417 E-score in [10].

Regarding AGCGTCAA, the binding signal in experiment [1] turned out to be 0.0554 E-score; in experiment [11] it was 0.0689 E-score; in experiment [12] it was 0.158 E-score; in experiment [4], 0.0978 E-score; in [5] it was 0.135 E-score; in [6], 0.12 E-score. The binding signal in experiment [7] was 0.246 E-score; in experiment [13] it was 0.0921 E-score; in experiment [10], 0.408 E-score.

Turning to CCCTCCCC, the binding signal in experiment [1] worked out at 0.299 E-score; in experiment [2], 0.353 E-score; in experiment [9], 0.226 E-score; in experiment [11], 0.121 E-score; in experiment [12] it was 0.308 E-score; in [5] it was 0.169 E-score. Besides, the binding signal is 0.336 E-score in experiment [6], 0.405 E-score in experiment [7], 0.198 E-score in experiment [13] and 0.0672 E-score in experiment [10].

For the sequence CACGCGAC, the binding signal in experiment [1] came out at 0.421 E-score; in experiment [12], 0.462 E-score; in experiment [4], 0.0736 E-score; in experiment [5], 0.161 E-score; in experiment [7], 0.351 E-score; in experiment [13], 0.064 E-score. The binding signal in experiment [10] came to 0.11 E-score.

Take GGCGTGTA: the binding signal in [1] came out at 0.4 E-score; in [9] it was 0.198 E-score; in [3], 0.109 E-score; in [11], 0.163 E-score; in experiment [12], 0.439 E-score; in experiment [4], 0.13 E-score. The figures for the binding signal in experiment [5], in [7] and in [8] were 0.14 E-score, 0.142 E-score and 0.118 E-score, respectively.

In the case of CACGCATA, the binding signal in experiment [1] stood at 0.397 E-score; in experiment [3], 0.0626 E-score; in experiment [12], 0.411 E-score; in [4], 0.147 E-score; in experiment [5] it was 0.121 E-score; in experiment [7], 0.18 E-score. Moreover, the binding signal in experiment [8] stood at 0.116 E-score.

As to ACGCGACC, the binding signal in experiment [1] was 0.283 E-score; in experiment [9], 0.0639 E-score; in experiment [12], 0.423 E-score; in experiment [5] it was 0.0828 E-score; in [7] it was 0.367 E-score; in experiment [13] it was 0.0778 E-score. The binding signal in experiment [10] worked out at 0.342 E-score.
